From PubChem BioAssay (Tox21) come the findings set out here.

The target of test [1] is Retinoic acid receptor RXR-alpha (Homo sapiens) (UniProt P19793). Put plainly: qHTS assay to identify small molecule agonists of the RXR signaling pathway (AID 1159527; calls by dose curve; also: nearly all actives have a fitted effect of over 35% in size). Particulars: HEK293T RXRa-UAS-bla, beta-lactamase ratio, 16 h; series mostly up to 76.8 µM. Put shortly: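 Agonist mode; 9-cis retinoic acid positive control. HEK 293T UAS-bla reporter cells, 2% charcoal-stripped FBS, 16 hr compound exposure at 37 C/5% CO2. LiveBLAzer B/G FRET substrate 2 hr RT; ex 405, em 460/530 nm.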
(In general: qHTS replaces the single test concentration by a dilution series.)

Test [2] in a line: qHTS assay to identify small molecule agonists of the RXR signaling pathway - cell viability counter screen (AID 1159529). Also: nearly all actives have a fitted effect of over 50% in size. The conditions noted are these: RXR-alpha-bla HEK293T viability, CellTiter-Glo, 16 h; series mostly up to 76.8 µM. Put shortly: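 Luminescence from CellTiter-Glo (30 min, RT) measured viability in the same wells as the beta-lactamase reporter readout. Cells: GeneBLAzer RXR-alpha HEK 293T, 2% charcoal-stripped FBS. Compound exposure 16 hr, 37 C.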

Test [3] in a line: qHTS assay to identify small molecule antagonists of the retinoid acid receptor (RAR) signaling pathway - cell viability counter screen (AID 1159551). Also: nearly all actives have a fitted effect of over 35% in size. Particulars: C3RL4 cells viability, ATP luminescence (CellTiter-Glo), 6 h; series mostly up to 92.4 µM. Put shortly: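 Retinol-stimulated (1 uM final) C3RL4 cells, compound 6 h, 37 C; readout CellTiter-Glo luminescence (ATP) after 30 min RT incubation.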

Test [4] can be described thus: qHTS assay to identify small molecule antagonists of the retinoic acid receptor (RAR) signaling pathway (AID 1159552; also: nearly all actives have a fitted effect of over 50% in size). The conditions noted are these: C3RL4 RARE luciferase reporter, retinol-stimulated, 6 h; series mostly up to 92.4 µM. Put shortly: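 Luminescence from a RARE luciferase reporter in C3RL4 cells served as read-out. Cells received compounds together with 1 uM final retinol and incubated 6 hr at 37 C before detection reagent was added for 30 min at room temperature.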

Test [5] in a line: qHTS assay to identify small molecule agonists of the retinoic acid receptor (RAR) signaling pathway (AID 1159553). Also: potency is read from the fitted curve at half-maximal effect. The conditions noted are these: C3RL4 RARE luciferase reporter, agonist, 6 h; series mostly up to 73.3 µM. Put shortly:
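Reporter readout comes from luciferase under RARE control in C3RL4 cells; compound exposure lasts 6 hr at 37 C in 5% CO2, and luminescence is recorded following a 30 min room-temperature incubation with reagent.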

Inconclusive results are not listed. Unmarked numbers belong to inactive results. Activity calls are given as the source filed them. Unless noted, calls follow the shape of the dose curve; as a rule, active = well fitted curve in the direction sought with a large enough effect in the repeat runs; inconclusive = weak or mixed curves; inactive = no such curve, though single readings can be large; an effect the other way counts as inactive or inconclusive.
% is scaled to controls: 0 for no effect and ±100 for the full control effect.

Sequence of Retinoic acid receptor RXR-alpha (Homo sapiens) (P19793 whole entry, looked up): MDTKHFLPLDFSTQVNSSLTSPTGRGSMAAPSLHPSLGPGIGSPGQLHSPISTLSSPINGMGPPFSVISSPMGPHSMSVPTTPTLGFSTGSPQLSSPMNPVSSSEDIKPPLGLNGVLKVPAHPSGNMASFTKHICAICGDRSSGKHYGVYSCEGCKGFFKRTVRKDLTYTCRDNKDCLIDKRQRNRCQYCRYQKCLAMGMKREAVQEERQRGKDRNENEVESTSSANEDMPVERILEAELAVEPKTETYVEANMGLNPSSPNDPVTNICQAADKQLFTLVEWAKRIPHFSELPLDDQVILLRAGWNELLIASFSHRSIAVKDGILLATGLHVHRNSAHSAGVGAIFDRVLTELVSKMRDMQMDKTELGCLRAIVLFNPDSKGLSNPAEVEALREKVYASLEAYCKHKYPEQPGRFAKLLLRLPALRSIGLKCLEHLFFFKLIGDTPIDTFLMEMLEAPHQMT

For `CC(C)C(=O)OC/C=C/c1ccccc1`, the Potency entry in test [1] and in test [2] was “inactive” throughout. The outcome in test [3] was inactive.

On to `O=Cc1ccc(F)c(Br)c1`, for which the Potency entry in test [1] and in test [2] was “inactive” in each case. For the same compound, the outcome in test [3] was inactive.

`C/C(=N\O)[C@@H](C)NCC(C)(C)CN[C@H](C)/C(C)=N/O`: the Potency entry in test [1], in test [2], in test [4] and in test [5] was “inactive” each time. For the same compound, the outcome in test [3] was inactive.

As to `N#Cc1ccc(C(c2ccc(C#N)cc2)n2cncn2)cc1`, the Potency entry in test [1], in test [2], in test [4] and in test [5] was “inactive” in each case. The compound was called inactive in test [3].

As to `CCCCCCC`, the Potency entry in test [1], in test [2], in test [4] and in test [5] was “inactive” in each case. In addition, in test [3], the compound was classed as inactive.

For `CCN(O)CC`, the Potency entry in test [1], in test [2], in test [4] and in test [5] was “inactive” throughout. Besides, in test [3], the result was inactive.

On to `CCCOCCC`, for which the Potency result in test [1], in test [2], in test [4] and in test [5] was “inactive” throughout. For the same compound, the result in test [3] was inactive.

Consider `C=Cc1ccccc1`, for which the Potency entry in test [1], in test [2], in test [4] and in test [5] was “inactive” throughout. Also, the call in test [3] was inactive.

Take `CCOc1ccc2nc(N)sc2c1`: the Potency entry in test [1], in test [2] and in test [4] was “inactive” each time. Also, the outcome in test [3] was inactive. The Potency in test [5] is 3.83 µM (active).

In the case of `FC(F)(F)C(F)(F)C(F)(F)C(F)(F)C(F)(F)C(F)(F)C(F)(F)C(F)(F)Br`, the Potency result in test [1], in test [2], in test [4] and in test [5] was “inactive” in each case. The call in test [3] was inactive.

For `c1ccc(CN(CC2=NCCN2)c2ccccc2)cc1`, the Potency entry in test [1], in test [2], in test [4] and in test [5] was “inactive” in each case. The call in test [3] was inactive.

In the case of `Cc1cc(S(=O)(=O)O)c(N)cc1Cl`, the Potency entry in test [1], in test [2], in test [4] and in test [5] was “inactive” in each case. Besides, the compound was called inactive in test [3].

In the case of `CC(C)OC(C)C`, the Potency entry in test [1], in test [2], in test [4] and in test [5] was “inactive” throughout. In addition, the compound was called inactive in test [3].

`C1CCOC1`: the Potency result in test [1], in test [2], in test [4] and in test [5] was “inactive” in each case. In test [3], the result was inactive.

Take `COC(=O)/C=C(/C)N`: the Potency result in test [1], in test [2], in test [4] and in test [5] was “inactive” in each case. Also, in test [3], the call was inactive.

`NCCCN1CCN(CCCN)CC1`: the Potency result in test [1], in test [2], in test [4] and in test [5] was “inactive” in each case. In test [3], the compound was classed as inactive.

`OCCN(CCO)CCN(CCO)CCO`: the Potency entry in test [1], in test [2], in test [4] and in test [5] was “inactive” throughout. Moreover, the compound was classed as inactive in test [3].

As for `O=C1C=CC(=O)O1`, the Potency result in test [1], in test [2], in test [4] and in test [5] was “inactive” in each case. The compound was classed as inactive in test [3].

In the case of `CN(CC1(C)CCCO1)S(=O)(=O)c1ccc(Cl)c(S(N)(=O)=O)c1` (stereo unspecified), the Potency result in test [1], in test [2], in test [4] and in test [5] was “inactive” in each case. Also, the compound was called inactive in test [3].

As for `CN1[C@@H]2CC[C@H]1CC(OC(=O)c1c[nH]c3ccccc13)C2` (stereo partly specified), the Potency entry in test [1], in test [2], in test [4] and in test [5] was “inactive” in each case. Moreover, the compound was classed as inactive in test [3].

`O=C1CCC(C2CCCCC2)CC1`: the Potency result in test [1], in test [2], in test [4] and in test [5] was “inactive” each time. Besides, in test [3], the compound was classed as inactive.

`Cc1cn([C@@H]2O[C@H](CO)[C@@H](O)[C@@H]2F)c(=O)[nH]c1=O`: the Potency entry in test [1], in test [2], in test [4] and in test [5] was “inactive” in each case. Further, the compound was classed as inactive in test [3].

With `OCc1ccccc1O`, the Potency result in test [1], in test [2], in test [4] and in test [5] was “inactive” throughout. In addition, the outcome in test [3] was inactive.

Consider `CCOC(=O)NCCC[Si](OCC)(OCC)OCC`, for which the Potency entry in test [1], in test [2], in test [4] and in test [5] was “inactive” throughout. The result in test [3] was inactive.

On to `CCOC(=O)c1ccccc1O`, for which the Potency entry in test [1], in test [2], in test [4] and in test [5] was “inactive” in each case. For the same compound, the compound was called inactive in test [3].

Take `OCCN(CCO)c1ccccc1`: the Potency result in test [1], in test [2], in test [4] and in test [5] was “inactive” throughout. Besides, the compound was called inactive in test [3].

Consider `CCCCNCCCC`, for which the Potency entry in test [1], in test [2], in test [4] and in test [5] was “inactive” each time. In addition, in test [3], the outcome was inactive.

In the case of `CCOc1ccc(NC(N)=O)cc1`, the Potency entry in test [1], in test [2], in test [4] and in test [5] was “inactive” in each case. The outcome in test [3] was inactive.

On to `Nc1cccc(S(=O)(=O)O)c1`, for which the Potency entry in test [1], in test [2], in test [4] and in test [5] was “inactive” in each case. In addition, the compound was called inactive in test [3].

As to `CCOc1ccc(NS(=O)(=O)c2ccc(N)cc2)nn1`, the Potency entry in test [1], in test [2], in test [4] and in test [5] was “inactive” each time. For the same compound, the compound was classed as inactive in test [3].

Turning to `CCN1CC(CCN2CCOCC2)C(c2ccccc2)(c2ccccc2)C1=O` (stereo unspecified), the Potency entry in test [1], in test [2], in test [4] and in test [5] was “inactive” in each case. Also, the outcome in test [3] was inactive.

As to `CC(C)(C)c1cccc(O)c1`, the Potency entry in test [1], in test [2], in test [4] and in test [5] was “inactive” each time. Further, in test [3], the compound was classed as inactive.

Take `COc1ccccc1OCC(O)COC(N)=O` (stereo unspecified): the Potency entry in test [1], in test [2], in test [4] and in test [5] was “inactive” throughout. In addition, the result in test [3] was inactive.

Take `C[C@@H]1CN(c2c(F)c(F)c3c(=O)c(C(=O)O)cn(C4CC4)c3c2F)C[C@H](C)N1`: the activation in test [1] is 6.08% [at 15.8 µM]. Also, the activity change, negative = cytotoxicity in test [2] was 10.3% [at 15.8 µM]; in test [3] it was 3.44% [at 19 µM]. In addition, the activity, negative = inhibition in test [4] is 16.3% [at 19 µM]. Besides, in test [5], the Potency entry was “inactive”.

Regarding `Cc1ccsc1C(=CCCN1CCC[C@@H](C(=O)O)C1)c1sccc1C`, the Potency result in test [1], in test [2], in test [4] and in test [5] was “inactive” throughout. For the same compound, the outcome in test [3] was inactive.

Regarding `COC(C)CCO` (stereo unspecified), the Potency result in test [1], in test [2], in test [4] and in test [5] was “inactive” each time. For the same compound, the result in test [3] was inactive.

Turning to `CC(=O)OC1C2(C)CCC(C2)C1(C)C` (stereo unspecified), the Potency entry in test [1], in test [2], in test [4] and in test [5] was “inactive” throughout. In test [3], the outcome was inactive.

Consider `CN1CCN(c2c(F)cc3c(=O)c(C(=O)O)cn4c3c2SCC4)CC1`, for which the Potency entry in test [1], in test [2], in test [4] and in test [5] was “inactive” throughout. Further, in test [3], the call was inactive.

Turning to `O=C(CCCl)NCc1ccccc1`, the Potency result in test [1], in test [2], in test [4] and in test [5] was “inactive” throughout. Moreover, in test [3], the compound was called inactive.
